From PubChem BioAssay (NCATS) come the findings set out here.

Results filed as inconclusive are left out. Where a call stands in place of a potency, no number is given. The source made the active and inactive calls. Calls follow the shape of the full dose curve.

One assay in a line: Primary qHTS for inhibitors of MERS-S pseudo-typed particle cell entry (AID 1479149). Also: nearly all actives have a fitted effect of over 60% in size. The note with it: MERS-S pseudotyped particle entry, luciferase; series mostly up to 57.1 µM.
Consider `CCCc1nc(C(C)(C)O)c(C(=O)OCc2oc(=O)oc2C)n1Cc1ccc(-c2ccccc2-c2nn[nH]n2)cc1`, for which the Potency entry was “inactive”.

For `N[C@@H](CCC(=O)N[C@@H](CS)C(=O)NCC(=O)O)C(=O)O`, the Potency result is “inactive”.

On to `CCCCCCCCCCCCCCCCCC(=O)OCC(O)CO` (stereo unspecified), for which the Potency entry is “inactive”.

`O=C(COCCOCCOCC(=O)Nc1c(I)cc(I)c(C(=O)O)c1I)Nc1c(I)cc(I)c(C(=O)O)c1I`: the Potency entry was “inactive”.

As for `O=C(O)c1cc(=O)c2c(OCC(O)COc3cccc4oc(C(=O)O)cc(=O)c34)cccc2o1`, the Potency result was “inactive”.

For `CCCCCCCCCCCCCCCC(=O)OCCC1CCN(CCCN2c3ccccc3Sc3ccc(S(=O)(=O)N(C)C)cc32)CC1`, the Potency entry was “inactive”.

Consider `CN1C[C@H](C(=O)N[C@]2(C)O[C@@]3(O)[C@@H]4CCCN4C(=O)[C@H](Cc4ccccc4)N3C2=O)C=C2c3cccc4[nH]cc(c34)C[C@H]21`, for which the Potency result is “inactive”.

On to `CN1[C@@H]2CC(OC(=O)[C@H](CO)c3ccccc3)C[C@H]1[C@@H]1O[C@@H]12` (stereo partly specified), for which the Potency result was “inactive”.

Regarding `CO[C@@]1(NC(=O)C2SC(=C(C(N)=O)C(=O)O)S2)C(=O)N2C(C(=O)O)=C(CSc3nnnn3C)CS[C@@H]21` (stereo partly specified), the Potency result was “inactive”.

With `O=C(O)c1cc(N=Nc2ccc(O)c(C(=O)O)c2)ccc1O`, the Potency entry was “inactive”.

`Cc1cccc(C)c1OCC(=O)N[C@@H](Cc1ccccc1)[C@@H](O)C[C@H](Cc1ccccc1)NC(=O)[C@H](C(C)C)N1CCCNC1=O`: the Potency result was “inactive”.

Regarding `CCC(=O)c1c(O)cc(O)cc1O`, the Potency result was “inactive”.

As for `CC(=O)OCC(=O)[C@@]1(O)[C@H](C)C[C@H]2[C@@H]3CCC4=CC(=O)C=C[C@]4(C)[C@@]3(F)[C@@H](O)C[C@@]21C`, the Potency result is “inactive”.

As for `CC(CCc1ccccc1)NCC(O)c1ccc(O)c(C(N)=O)c1` (stereo unspecified), the Potency result is “inactive”.

On to `N#Cc1ccc(C(c2ccc(C#N)cc2)n2cncn2)cc1`, for which the Potency entry is “inactive”.

Consider `COC(=O)C(c1ccccc1)C1CCCCN1` (stereo unspecified), for which the Potency entry was “inactive”.

On to `C#CCN[C@@H]1CCc2ccccc21`, for which the Potency result was “inactive”.

Regarding `CC(C(=O)O)c1ccc(/C=C2\CCCCC2=O)cc1` (stereo unspecified), the Potency entry is “inactive”.

In the case of `O=P(O)(O)C(Sc1ccc(Cl)cc1)P(=O)(O)O`, the outcome is “inactive [at 0.573 µM]”.

On to `CCCC(O)C(CC)CO` (stereo unspecified), for which the Potency result was “inactive”.

As for `CCCCOC(=O)c1ccc(N)cc1`, the Potency entry was “inactive”.

As for `Cc1c(C(C)C)c(=O)n(-c2ccccc2)n1C`, the Potency result was “inactive”.

In the case of `CCCCCCCCCCC[C@@H](C[C@@H]1OC(=O)[C@H]1CCCCCC)OC(=O)[C@H](CC(C)C)NC=O`, the Potency entry was “inactive”.

Turning to `CCCCCCCCCCCCCCCCCCO`, the Potency result was “inactive”.

Take `CC(C)(CO)[C@@H](O)C(=O)NCCCO`: the Potency entry is “inactive”.

With `CN[C@@H]1[C@@H](O)[C@@H](O[C@@H]2[C@H](O)[C@H](O[C@H]3OC(CN)=CC[C@H]3N)[C@@H](N)C[C@H]2N)OCC1(C)O` (stereo partly specified), the Potency entry is “inactive”.

With `CCN(CC)C(=O)/C(C#N)=C/c1cc(O)c(O)c([N+](=O)[O-])c1`, the Potency result is “inactive”.

For the compound `COc1ccc(C(=O)CC(=O)c2ccc(C(C)(C)C)cc2)cc1`, the Potency entry is “inactive”.

On to `CCCCCC[C@@H](CCC)C(=O)O`, for which the Potency entry was “inactive”.

Take `NC(=O)c1ncn([C@@H]2O[C@H](CO)[C@@H](O)[C@H]2O)c1O`: the Potency result is “inactive”.

Regarding `CCn1cc(C(=O)O)c(=O)c2cnc(N3CCCC3)nc21`, the outcome was “inactive [at 11.4 µM]”.

On to `O=C(N[C@H](CO)[C@H](O)c1ccc([N+](=O)[O-])cc1)C(Cl)Cl`, for which the Potency entry was “inactive”.

As to `CC(=O)c1ccc(S(=O)(=O)NC(=O)NC2CCCCC2)cc1`, the Potency result was “inactive”.

Turning to `CC(=O)N=c1sc(S(N)(=O)=O)nn1C`, the Potency result is “inactive”.

`O=C(O)c1cccnc1`: the Potency entry was “inactive”.

As for `O=C(O)Cc1cccc(-c2cc(CCCCCCc3ccc(O[C@H]4O[C@H](CO)[C@@H](O)[C@H](O)[C@@H]4O)c(-c4cccc(CC(=O)O)c4)c3)ccc2O[C@H]2O[C@H](CO)[C@@H](O)[C@H](O)[C@@H]2O)c1`, the outcome was “inactive [at 0.573 µM]”.

With `Cn1nnc2c(C(N)=O)ncn2c1=O`, the Potency entry is “inactive”.

Take `CN1CCN(CC(=O)N2c3ccccc3C(=O)Nc3cccnc32)CC1`: the outcome is “inactive [at 5.34 µM]”.

Another assay is described as follows: Primary qHTS for Vero E6 cytotoxicity: counterscreen for inhibitors of SARS-S pseudo-typed particle cell entry (AID 1479150). The note with it: cell viability; series mostly up to 57.1 µM.
On to `CCCc1nc(C(C)(C)O)c(C(=O)OCc2oc(=O)oc2C)n1Cc1ccc(-c2ccccc2-c2nn[nH]n2)cc1`, for which the Potency result is “inactive”.

Turning to `N[C@@H](CCC(=O)N[C@@H](CS)C(=O)NCC(=O)O)C(=O)O`, the Potency result is “inactive”.

Consider `CCCCCCCCCCCCCCCCCC(=O)OCC(O)CO` (stereo unspecified), for which the Potency entry was “inactive”.

With `O=C(COCCOCCOCC(=O)Nc1c(I)cc(I)c(C(=O)O)c1I)Nc1c(I)cc(I)c(C(=O)O)c1I`, the Potency entry is “inactive”.

Take `O=C(O)c1cc(=O)c2c(OCC(O)COc3cccc4oc(C(=O)O)cc(=O)c34)cccc2o1`: the Potency entry was “inactive”.

Turning to `CCCCCCCCCCCCCCCC(=O)OCCC1CCN(CCCN2c3ccccc3Sc3ccc(S(=O)(=O)N(C)C)cc32)CC1`, the Potency entry was “inactive”.

On to `CN1C[C@H](C(=O)N[C@]2(C)O[C@@]3(O)[C@@H]4CCCN4C(=O)[C@H](Cc4ccccc4)N3C2=O)C=C2c3cccc4[nH]cc(c34)C[C@H]21`, for which the Potency entry is “inactive”.

As to `CN1[C@@H]2CC(OC(=O)[C@H](CO)c3ccccc3)C[C@H]1[C@@H]1O[C@@H]12` (stereo partly specified), the Potency entry is “inactive”.

Consider `CO[C@@]1(NC(=O)C2SC(=C(C(N)=O)C(=O)O)S2)C(=O)N2C(C(=O)O)=C(CSc3nnnn3C)CS[C@@H]21` (stereo partly specified), for which the Potency entry was “inactive”.

With `O=C(O)c1cc(N=Nc2ccc(O)c(C(=O)O)c2)ccc1O`, the Potency entry is “inactive”.

As to `Cc1cccc(C)c1OCC(=O)N[C@@H](Cc1ccccc1)[C@@H](O)C[C@H](Cc1ccccc1)NC(=O)[C@H](C(C)C)N1CCCNC1=O`, the Potency entry was “inactive”.

With `CCC(=O)c1c(O)cc(O)cc1O`, the Potency entry was “inactive”.

With `CC(=O)OCC(=O)[C@@]1(O)[C@H](C)C[C@H]2[C@@H]3CCC4=CC(=O)C=C[C@]4(C)[C@@]3(F)[C@@H](O)C[C@@]21C`, the Potency result is “inactive”.

Regarding `CC(CCc1ccccc1)NCC(O)c1ccc(O)c(C(N)=O)c1` (stereo unspecified), the Potency entry was “inactive”.

Consider `N#Cc1ccc(C(c2ccc(C#N)cc2)n2cncn2)cc1`, for which the Potency entry was “inactive”.

`COC(=O)C(c1ccccc1)C1CCCCN1` (stereo unspecified): the Potency entry was “inactive”.

`C#CCN[C@@H]1CCc2ccccc21`: the Potency entry was “inactive”.

For `CC(C(=O)O)c1ccc(/C=C2\CCCCC2=O)cc1` (stereo unspecified), the Potency result was “inactive”.

Consider `O=P(O)(O)C(Sc1ccc(Cl)cc1)P(=O)(O)O`, for which the outcome is “inactive [at 0.573 µM]”.

Turning to `CCCC(O)C(CC)CO` (stereo unspecified), the Potency entry is “inactive”.

In the case of `CCCCOC(=O)c1ccc(N)cc1`, the Potency result is “inactive”.

For the compound `Cc1c(C(C)C)c(=O)n(-c2ccccc2)n1C`, the Potency entry is “inactive”.

`CCCCCCCCCCC[C@@H](C[C@@H]1OC(=O)[C@H]1CCCCCC)OC(=O)[C@H](CC(C)C)NC=O`: the Potency entry is “inactive”.

As to `CCCCCCCCCCCCCCCCCCO`, the Potency entry is “inactive”.

Take `CC(C)(CO)[C@@H](O)C(=O)NCCCO`: the Potency result is “inactive”.

Take `CN[C@@H]1[C@@H](O)[C@@H](O[C@@H]2[C@H](O)[C@H](O[C@H]3OC(CN)=CC[C@H]3N)[C@@H](N)C[C@H]2N)OCC1(C)O` (stereo partly specified): the Potency entry was “inactive”.

For `CCN(CC)C(=O)/C(C#N)=C/c1cc(O)c(O)c([N+](=O)[O-])c1`, the Potency entry was “inactive”.

Take `COc1ccc(C(=O)CC(=O)c2ccc(C(C)(C)C)cc2)cc1`: the Potency result was “inactive”.

Turning to `CCCCCC[C@@H](CCC)C(=O)O`, the Potency result is “inactive”.

Take `NC(=O)c1ncn([C@@H]2O[C@H](CO)[C@@H](O)[C@H]2O)c1O`: the Potency result is “inactive”.

As to `CCn1cc(C(=O)O)c(=O)c2cnc(N3CCCC3)nc21`, the outcome is “inactive [at 11.4 µM]”.

Turning to `O=C(N[C@H](CO)[C@H](O)c1ccc([N+](=O)[O-])cc1)C(Cl)Cl`, the Potency result was “inactive”.

Regarding `CC(=O)c1ccc(S(=O)(=O)NC(=O)NC2CCCCC2)cc1`, the Potency result is “inactive”.

Consider `CC(=O)N=c1sc(S(N)(=O)=O)nn1C`, for which the Potency result is “inactive”.

Turning to `O=C(O)c1cccnc1`, the Potency result was “inactive”.

Consider `O=C(O)Cc1cccc(-c2cc(CCCCCCc3ccc(O[C@H]4O[C@H](CO)[C@@H](O)[C@H](O)[C@@H]4O)c(-c4cccc(CC(=O)O)c4)c3)ccc2O[C@H]2O[C@H](CO)[C@@H](O)[C@H](O)[C@@H]2O)c1`, for which the outcome is “inactive [at 0.573 µM]”.

For `Cn1nnc2c(C(N)=O)ncn2c1=O`, the Potency entry was “inactive”.

As to `CN1CCN(CC(=O)N2c3ccccc3C(=O)Nc3cccnc32)CC1`, the outcome was “inactive [at 5.34 µM]”.
